# Laboratory results from publication PMC4552634, “A New Set of Chemical Starting Points with Plasmodium falciparum Transmission-Blocking Potential for Antimalarial Drug Discovery” (PLoS ONE, 2015).
# Out of some 13,000 compounds screened, about 3,200 (25%) showed an effect of 50% or more. The list shows a part of the results.
# Tested on: P. falciparum stage V gametocytes
# Set-up: BacTiter-Glo ATP luminescence viability of purified stage V gametocytes in 384-well plates, per cent inhibition versus DMSO
# Conditions: 48 h, 5 µM; inhibitor
row,SMILES,% Inhibition [%]
1,Cn1c(NC2CCN(CC3CCN(C(=O)/C=C/c4ccc(Cl)c(Cl)c4)CC3)CC2)nc2ccccc21 [TCMDC-140340],94.55
2,NC(N)=NN=Cc1c2ccc(Cl)cc2c(Cl)c2ccc(Cl)cc12 [TCMDC-137884],111.2
3,CS(=O)(=O)c1ccc(-n2nc(C(F)(F)F)cc2-c2ccc(C=NOCC(=O)O)o2)cc1 [TCMDC-132015],-3.43
4,COC(=O)c1cc(C(O)CNC(C)CCCc2ccccc2)ccc1O (stereo not drawn) [TCMDC-131241],-5.82
5,CC(C)(CNCCOc1ccc(Cl)cc1)c1nc(-c2ccc(Cl)c(O)c2)c(-c2ccnc(N)n2)[nH]1 [TCMDC-141161],36.73
6,Oc1ccc2[nH]cc(C3CCN(CCCNCc4ccc(-c5ccccc5)cc4)CC3)c2c1 [TCMDC-139047],101.4
7,O=C(Nc1ccc(F)cc1)c1nc2ccccc2nc1Cl [TCMDC-124769],24.46
8,O=S(=O)(c1c(Cl)cc(Cl)cc1Cl)N1CCCCC(c2ccc(C(F)(F)F)cc2)=N1 [TCMDC-134541],71.02
9,CCCC(C)Nc1nc(C)cc(N[C@@H](Cc2ccccc2)C(=O)NCc2cccc(F)c2)n1 (stereo partly drawn) [TCMDC-134764],-38.43
10,O=C(NOCc1ccccc1)c1cc(Cl)ccc1O [TCMDC-131603],3.846
11,Cl.c1ccc2c(Nc3ccc(OCCOCCOc4ccc(Nc5c6ccccc6nc6ccccc56)cc4)cc3)c3ccccc3nc2c1 [TCMDC-137355],108.9
12,O=C(Nc1ccc(-c2nc3cc4ccccc4cc3[nH]2)cc1)c1cccc(Br)c1 [TCMDC-123806],-9.366
13,Cc1[nH]c2ccc(-c3ccc(OC(F)(F)F)cc3)cc2c(=O)c1C#N [TCMDC-136129],23.98
14,C=C(C)Cn1cc(C2CCN(CCN3CCC(CNC(=O)c4ccc(-c5ccc(C#N)cc5)cc4)CC3)CC2)c2ccccc21 [TCMDC-138854],103.5
15,COc1cc(OC)cc(C(=O)N2CCOC(CCN3CCC(c4ccccc4)CC3)(c3ccc(Cl)c(Cl)c3)C2)c1 (stereo not drawn) [TCMDC-135348],-85.08
16,CN1CCN(CCCN(Cc2ccc(-c3cccc(CNC4CCCC4)c3)cc2)C(=O)Nc2ccccc2)CC1 [TCMDC-140605],107.6
17,CC(=NNC(=N)N)C(=O)Nc1ccc(Cl)c(Cl)c1 [TCMDC-137564],-28.53
18,CNC(=O)c1c(NC(=O)c2cccs2)sc2c1CCCC2 [TCMDC-125739],-2.665
19,COc1ccc(S(=O)(=O)N2CCC3(CC2)OCC(=O)NC3c2ccc(Cl)c(Cl)c2)cc1 (centres unmarked) [TCMDC-133797],8.685
20,COc1cccc(C2C(C(=O)Nc3ccccc3)=C(C)N=c3sc(=Cc4ccc(O)cc4)c(=O)n32)c1 (stereo not drawn) [TCMDC-125613],-17.06
21,COc1ccc2nc(-c3cc(-c4ccc(NC(=O)CN5CCOCC5)cc4)cnc3N)[nH]c2c1 [TCMDC-135373],7.84
22,CN(Cc1cnc2nc(N)nc(N)c2n1)c1ccc(C(=O)N[C@@H](CCC(=O)O)C(=O)O)cc1 [TCMDC-125858],-8.966

row,SMILES,% Inhibition [%]
1,Cc1cc(O)c(CNC2CCCCC2)cc1C [TCMDC-137589],-0.1252
2,COc1ccc2nccc([C@@H](O)CN3CCC(NCc4cc5ccccc5[nH]c4=O)CC3)c2c1 [TCMDC-140759],15.99
3,O=C(Nc1ccccc1)N1CCOC(CCN2CCC(F)(F)CC2)(c2ccc(Cl)c(Cl)c2)C1 (centres unmarked) [TCMDC-135565],-12.88
4,Cc1cc(N2CCN(C(=O)OC(C)(C)C)CC2)ccc1N [TCMDC-125886],-87.61
5,COc1ccc(C(=O)NCC(C)(C)c2nc(-c3ccc(Cl)c(O)c3)c(-c3ccncc3)[nH]2)cc1OCCN(C(C)C)C(C)C [TCMDC-140736],2.982
6,O=C(N[C@@H](CC1CCCCC1)C(=O)NCCN1CCCCC1)c1ccc(O)c(-c2cccc(C(F)(F)F)c2)c1 [TCMDC-140818],37.36
7,CCOC(=O)CNC(=O)c1cc(=O)c2ccccc2o1 [TCMDC-131778],11.83
8,Cc1cc(-c2nc3ccc(N4CCN(C)CC4)cc3[nH]2)nn1Cc1cc(Cl)ccc1OCC(C)C [TCMDC-136722],42.92
9,CC(C)C1=CC(=NOS(=O)(=O)c2ccccc2)C=C(C(C)C)C1=O [TCMDC-124172],-30.75
10,COc1ccc(CNC2Cc3ccccc3C2)cc1-c1ccc(S(=O)(=O)NCCN2CCCC2)c(F)c1 [TCMDC-132266],84.74
11,Cc1cc(Oc2cc(NC(=O)c3sc4ncn(Cc5ccccc5F)c(=O)c4c3C)cc([N+](=O)[O-])c2)ccc1Cl [TCMDC-125704],16.56
12,COc1cc(Cc2cnc(N)nc2N)c2c(c1OC)OC(C)(C)C=C2 [TCMDC-138038],-2.785
13,CC(C)CNCc1cccc(-c2cccc(CN(CCCN3CCN(C)CC3)C(=O)NC3CCCCC3)c2)c1 [TCMDC-140633],106.9
14,Cc1n[nH]c2ccc(-c3ccc4nccc(N5CCC(N)CC5)c4c3)cc12 [TCMDC-134315],105.4
15,CC(C)(C)c1ccc(CN2CCC(CNC(=O)c3cc(-c4cccc(C(F)(F)F)c4)cs3)C2)cc1 (centres unmarked) [TCMDC-134442],107
16,CC(=O)Nc1ccc(-c2nc3ccc(-c4nc5ccc(NC(C)=O)cc5[nH]4)cc3[nH]2)cc1 [TCMDC-125761],0.4612
17,Cn1nccc1C(=O)NCCNCc1ccc(-c2cccc(-c3nc4cc(F)ccc4[nH]3)c2)cc1.O=C(O)C(F)(F)F [TCMDC-133016],-24.65
18,O=C(NCC1CCC(CNCCCc2ccccc2)CC1)Nc1ccc(Cl)c(Cl)c1 (stereo not drawn) [TCMDC-140705],-6.849
19,O=C(/C=C/c1ccc(Cl)c(Cl)c1)NCCCCCCN1CCCN(C(=O)Nc2ccc(Cl)c(Cl)c2)CC1 [TCMDC-135933],52.33
20,O=C(/C=C/c1ccc(Cl)c(Cl)c1)NCCCCCN1CCCN(C(=O)Nc2ccc(F)c(F)c2)CC1 [TCMDC-135750],-25.07
21,COc1ccc(CC(=O)Nc2ccc(Nc3nc(C)cc(N4CCCC4)n3)cc2)cc1 [TCMDC-124966],-9.476
22,COC(=O)c1cccc(CNCc2ccc(-c3ccc(-c4nc5cc(F)ccc5[nH]4)cc3)cc2)c1.O=C(O)C(F)(F)F [TCMDC-132953],44.17
